# Bioassay records as filed in PubChem.
# DAGLB inhibitor: blocks human DAGLB lipase activity. Q8NCG7. HEK293T DAGLB membrane lysate, EnzChek fluorogenic substrate. inhibition, % at 5.17 µM. 0.059% of 340,000 active; in the data active means inhibition above about 34%
# sPLA2-III inh: Inhibits HGIII-sPLA2 liposome hydrolysis, primary screen; Q9NZ20; QFRET BODIPY PC-A2 liposome hydrolysis, fluorescence; inhibition, % at 12.2 µM; 0.56% of 370,000 active; AID 743126;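 active means inhibition above mean plus 3 SD of compounds lying within the high and low control bounds, cut at about 19% in these data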
# H9c2 protect: myocardial damage modulation in H9c2 cells | H9c2 cardiomyocytes, H2O2 injury protection, ATPLite, 2 h | protection from H2O2 cell death, % at 20 µM | 0.63% of 360,000 active;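 active means compounds giving at least 50% protection of heart cells from peroxide-induced death in the single-dose screen, raw or plate-pattern-corrected value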
# ABHD5-PLIN5 inh: blocks binding of human ABHD5 to perilipin-5; Q00G26+Q8WTS1; Split G. princeps luciferase complementation, luminescence, 4 h; inhibition, % at 4 µM; 0.78% of 360,000 active; AID 602281;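 active means inhibition above the mean inhibition across every tested compound plus 3 SD, cut at about 22% in these data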
# Target sequence (Q00G26 whole entry, looked up): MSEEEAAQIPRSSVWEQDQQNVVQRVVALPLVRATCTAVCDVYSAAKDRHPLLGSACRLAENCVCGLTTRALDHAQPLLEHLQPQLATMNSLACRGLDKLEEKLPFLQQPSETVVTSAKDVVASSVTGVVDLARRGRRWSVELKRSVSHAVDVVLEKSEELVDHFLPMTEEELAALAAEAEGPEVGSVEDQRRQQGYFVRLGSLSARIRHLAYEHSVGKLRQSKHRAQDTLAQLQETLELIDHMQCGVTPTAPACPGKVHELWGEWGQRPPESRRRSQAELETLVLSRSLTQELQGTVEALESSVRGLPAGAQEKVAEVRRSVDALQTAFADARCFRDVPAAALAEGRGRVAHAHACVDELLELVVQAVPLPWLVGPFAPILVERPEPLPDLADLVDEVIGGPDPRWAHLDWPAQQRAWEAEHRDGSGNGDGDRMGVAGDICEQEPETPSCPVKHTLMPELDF
# Target sequence (Q8WTS1 whole entry, looked up): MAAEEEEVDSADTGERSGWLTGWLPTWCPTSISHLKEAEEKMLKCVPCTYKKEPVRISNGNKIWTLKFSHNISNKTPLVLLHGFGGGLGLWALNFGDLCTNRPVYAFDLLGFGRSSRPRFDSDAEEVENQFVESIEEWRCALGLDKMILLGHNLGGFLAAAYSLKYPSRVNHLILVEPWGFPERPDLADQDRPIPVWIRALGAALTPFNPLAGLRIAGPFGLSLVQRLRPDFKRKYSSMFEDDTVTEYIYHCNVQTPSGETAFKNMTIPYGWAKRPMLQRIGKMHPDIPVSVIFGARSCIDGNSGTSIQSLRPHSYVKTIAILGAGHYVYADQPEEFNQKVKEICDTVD
# Myeloid diff MLP: myeloid differentiation induction; calls only at 10 µM; 1% of 360,000 active; AID 624256; ER-HoxA9 myeloid progenitors, lysozyme-GFP differentiation, flow cytometry;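 active means normalized GFP-positive differentiation at or above the plate's own cutoff, the solvent-only control mean plus 3 SD; inconclusive means no clear call, values can overlap the other calls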;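 further: cells exposed to compound for four days before flow analysis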
# Rtt109 Vps75: inhibitors of Candida albicans Rtt109/Vps75 histone acetyltransferase; Q5AAJ8; purified Rtt109/Vps75, ThioGlo CoA-SH fluorescence, 4 h; inhibition, % at 34.9 µM; 0.16% of 330,000 active; AID 540336;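 active means inhibition of at least 50% in every replicate; inconclusive means best replicate reaches 50% inhibition but some replicates fall short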
# A number is an active result; – = inactive; ? = inconclusive; · = not tested or not shown; + = active, no number; ! = a repeat was not active. This is a sample that favours compounds with a hit; in the whole collection about 2.9% have one here.
SMILES,DAGLB inhibitor,sPLA2-III inh,H9c2 protect,ABHD5-PLIN5 inh,Myeloid diff MLP,Rtt109 Vps75
O=C(CSc1ccc2ccccc2n1)N/N=C/c1ccc(O)cc1,–,–,–,–,–,–
Cc1sc2nc(CSCC(=O)Nc3ccccc3C#N)[nH]c(=O)c2c1C,–,–,–,–,+,·
COCCNC(=O)C(c1ccc(C)o1)N(CCOC)C(=O)Cn1nnc2ccccc21 (centres undefined),–,–,–,–,–,–
Cn1cc(-c2ccccc2C(N)=O)c(=O)c2cc(Cl)ccc21,–,–,–,–,–,–
Cc1cc2[nH]c(=O)c(=O)[nH]c2cc1S(=O)(=O)Nc1cccc(Cl)c1C,–,–,–,–,–,–
CCC(C)N=Cc1c(Nc2ccccc2)nc2c(C)cccn2c1=O (centres undefined),–,–,–,–,–,–
CCOc1ccc(N(CC(=O)NCCc2ccccc2)C(=O)CCC(=O)Nc2cc(C)ccn2)cc1,–,–,–,–,+,–
CCC(=O)N1CCC2(CC1)Oc1ccc(Cl)cc1C(=O)C21CC(c2cccnc2)=NO1 (centres undefined),–,–,–,–,–,–
C#CCOCCOCCOCCNc1nc(N2CCN(C(=O)CCCCCCCCCCNC(=O)Cn3cc(C[C@@H](C)O)nn3)CC2)nc(N2CCN(C(=O)CCCCCCCCCCNC(=O)[C@@H](CCC(=O)O)n3cc(CCCCCN)nn3)CC2)n1,–,–,–,–,–,–
COc1ccc(N(C(=O)c2cnccn2)C(C(=O)NC2CCCCC2)c2ccccc2)cc1 (centres undefined),–,–,–,–,–,–
Cc1cc(C)cc(NC(=S)N2CCN(c3ccc(F)cc3)CC2)c1,–,–,–,–,–,–
Cn1c(=O)[nH]c(=O)c2c1nc(N(CCO)Cc1ccccc1)n2CCCc1ccccc1,–,–,52,–,?,–
COc1ccc(-n2c(O)c(C=NC3CC3)c(=O)[nH]c2=O)cc1,–,–,–,–,–,–
O=C(O)Cc1sc(NC2CCCCC2)nc1-c1ccc(Cl)cc1,–,–,–,–,+,–
Cc1sc(NC(=O)c2ccco2)c(C(c2cccnc2)N2CCN(c3ccc(F)cc3)CC2)c1C (centres undefined),–,–,–,–,+,–
COc1ccc(S(=O)(=O)N2CCOCC2)cc1NC(=O)CSc1ccc(F)cc1,–,–,–,–,–,–
Cc1cc([N+](=O)[O-])nn1CC(=O)NCCCN1CCOCC1,–,–,–,–,·,–
CC1CCCCC1NC(=O)C1CC(=O)N(Cc2ccccc2)C1 (centres undefined),–,–,–,–,·,–
CCOC(=O)C1=C(C)N=c2sc(=Cc3cc(Cl)c(OCC(=O)O)c(OC)c3)c(=O)n2C1c1ccccc1Cl (centres undefined),·,–,–,–,+,·
COc1ccc(-c2cc3ccc(OC(C)C(=O)O)cc3oc2=O)cc1 (centres undefined),–,–,–,22.4,–,–
COc1ccc(C(=O)Nc2cccc(NC(=O)c3ccc(OC)c(OC)c3)n2)cc1OC,–,–,54,–,–,–
Cc1ccc(N=Nc2c(N)nn(-c3ccccc3)c2N)cc1,–,–,–,–,?,–
CSc1nc(O)c(N=Nc2ccc(F)cc2F)c(=O)[nH]1,–,–,–,–,–,–
COc1cccc(C(=O)Nc2cc(C(=O)NCCc3ccccc3)ccc2Cl)c1,–,–,–,–,–,–
CN(CCCNC(=O)CCC(=O)N1CCOc2ccc(Cl)cc21)Cc1ccccc1,–,–,–,–,–,–
SMILES,DAGLB inhibitor,sPLA2-III inh,H9c2 protect,ABHD5-PLIN5 inh,Myeloid diff MLP,Rtt109 Vps75
Cc1ccc(S(=O)(=O)Nc2cc(C(C)C)c(O)cc2C)cc1,–,–,–,–,+,–
Cc1ccccc1C(=O)N1CCC(C(=O)Nc2ccc(S(=O)(=O)N3CCCC3)cc2)CC1,–,–,–,–,+,–
Cc1cc(Oc2ccc(N)cn2)ccc1Cl,·,–,–,–,+,–
COc1cc2c(cc1OC)C1=CC(=O)C(=O)N1C(C)(C)C2,–,–,–,–,+,–
O=C(/C=C(\Nc1ccc(Cl)c(C(F)(F)F)c1)c1ccccc1)c1ccccc1,·,–,·,·,·,·
COC(CNC(=O)c1ccc(CS(=O)(=O)c2ccc(Br)cc2)o1)OC,–,–,–,–,–,–
COc1cccc(/C=N/NC(=O)c2[nH]c(C)c(C(=O)N/N=C/c3cccc(OC)c3)c2C)c1,–,–,56,–,–,–
COc1ccccc1C(=O)COC(=O)CN1C(=O)NC2(CCCC2)C1=O,–,–,–,–,–,–
O=C(O)c1cc(N2N=C(C(F)(F)F)/C(=C/C=C/c3ccco3)C2=O)ccc1Cl,–,–,–,22.4,–,–
O=C(COC(=O)CCc1nc2ccccc2c(=O)[nH]1)NC(=O)NC1CCCC1,–,–,–,–,–,–
O=C(N/N=C/c1ccncc1)c1ccc(COc2cccc3cccnc23)cc1,–,–,63.8,–,–,–
Clc1ccc(-n2nnc(-c3cccnc3)n2)cc1Cl,–,–,–,–,+,–
O=C(NCCc1ccccc1Cl)c1ccc2nc3ccccc3c(=O)n2c1,–,–,58,–,–,–
O=C(NCCCCc1ccccc1)C12CN(Cc3ccccc3)CC1C(c1cccc([N+](=O)[O-])c1)=NO2 (centres undefined),–,–,–,–,–,–
CCCCc1cc(-c2n[nH]c(=S)o2)c2ccccc2n1,–,–,–,–,–,–
CCOc1ccc(N(CC(=O)N2CCc3ccccc32)S(=O)(=O)c2c(C)noc2C)cc1,–,–,–,–,+,–
CCN(CC)c1nc2c(c(=O)[nH]c(=O)n2C)n1CCOc1ccccc1,–,–,–,–,–,58
O=c1[nH]nc(-c2ccc(NCCO)c([N+](=O)[O-])c2)c2ccccc12,–,–,68.3,–,–,–
CCN(C(=O)CSc1ncccn1)C1CCS(=O)(=O)C1 (centres undefined),–,–,–,–,–,–
CCOC(=O)c1c(NC(=O)COC(=O)c2ccc(O)cc2)sc(C(=O)N(C)C)c1C,–,–,63,–,–,–
Cc1ccc(-c2cc(-c3ccc(C)o3)nc(N)c2C#N)cc1,–,–,–,–,+,–
CCOC(=O)N1CCN(S(=O)(=O)c2ccc(C(=O)N(CCN(CC)CC)c3nc4c(C)cccc4s3)cc2)CC1,–,–,–,–,–,–
COc1ccc(C2C(C(=O)c3sc(C)nc3C)=C(O)C(=O)N2CCN2CCOCC2)cc1 (centres undefined),–,–,–,–,–,–
O=C(NCc1ccccc1Cl)c1[nH]c(C(F)(F)F)nc1-c1ccccc1,·,–,–,–,–,·
CCOC(=O)C1CCN(c2cc3c(cc2NC(=O)c2ccccc2)n(C)c(=O)n3C)CC1,–,–,65.6,–,–,–
COc1ccc2ccccc2c1-c1csc(N)n1,–,–,–,–,–,–
O=C1OCCN1C(=O)[C@H]1[C@H](c2ccc([N+](=O)[O-])cc2)C(c2cccc(Cl)c2)=NN1c1ccc(Br)cc1,–,–,51.4,–,–,–
O=C(Oc1cccc2c(=O)[nH]ccc12)c1ccccc1,–,–,80,–,–,–
Cc1cc(C)c2c(=O)n(CC(=O)NCCCN3CCOCC3)sc2n1,–,·,–,50.0,–,–
COc1ccc2c(c1)c(C)cc[n+]2Cc1ccccc1,–,–,–,–,+,–
